Assay outcomes: PubChem, National Center for Advancing Translational Sciences (NCATS)
aSyn yeast inh = rescues yeast growth from alpha-synuclein toxicity. Yeast expressing alpha-synuclein, growth rescue, BacTiter-Glo, 24 h. Potency, µM (highest dose often 46.1 µM), without a hit: top-dose growth rescue (activation), usual class: activators. 370,000 compounds, 0.14% hits. AID 652106; note: % of control where 0% means no effect; nearly all actives have a fitted effect of over 65% in size
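Galactose-induced alpha-syn yeast (OD600=0.02, raffinose-pregrown) + pinned cpd, 24 hr, 30 deg C; growth by BacTiter-Glo luminescence. Growth restoration scores as activation.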
Abeta yeast res = restores growth of yeast expressing A-beta42 peptide. yeast expressing A-beta42, growth rescue, OD600, 48 h; response scale: 0% DMSO, 100% iron-clioquinol control. Potency, µM (titrated, usually from 46.1 µM), actives largely listed as activators. 410,000 compounds, 0.063% hits. AID 1347071; note: nearly all actives have a fitted effect of over 55% in size
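Growth rescue measured by 600 nm absorbance after 48 h yeast culture at 30 C with compound. Values normalized between DMSO and an equimolar ferric chloride plus clioquinol control.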
FUS yeast rescue = rescues growth of FUS-expressing yeast | S. cerevisiae FUS-expressing, growth rescue, OD600, 24 h | 390,000 compounds, 0.24% hits | Potency, µM (top dose mostly 76.6 µM), most hits filed as activators;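 note: plate controls were DMSO vehicle for no effect and reference control for full effect; nearly all actives have a fitted effect of over 55% in size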
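Yeast expressing FUS under galactose induction, OD 0.005 in 2% galactose medium; compounds in a dilution series, 24 h at 30C. Growth rescue by absorbance at 600 nm; CP55940 positive control, DMSO negative.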
TDP43 rescue = rescues yeast growth from TDP-43 toxicity; TDP-43 expressing yeast growth rescue, BacTiter-Glo, 24 h; Potency, µM (highest dose often 46.1 µM), for the others: at the top dose growth rescue (activation), usual class: activators; 410,000 compounds, 1.8% hits; note: % of control where 0% means no effect; nearly all actives have a fitted effect of over 50% in size
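In this qHTS, compounds that restore growth of yeast expressing TDP-43 appear as activators. Cells (OD600=0.02, galactose medium, raffinose-pregrown) are incubated with compound 24 hr at 30 deg C and growth is quantified by BacTiter-Glo.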
Numbers without * were called inactive; i = inactive; ? = inconclusive; · = not tested or not shown; [ ] = remark or other dose. Only some compounds are listed: those with a hit (about 2.1% of all), similar ones and a draw of the others. Calls come from the whole dose curve; as a rule, active = well fitted curve in the direction sought with a large enough effect; inconclusive = small, poorly fitted or top-dose-only effect, or another doubt; inactive = no such curve, though single readings can be large; an effect the other way counts as inactive or inconclusive. Potency is the fitted concentration of half-maximal effect.

SMILES	aSyn yeast inh	Abeta yeast res	FUS yeast rescue	TDP43 rescue
O=C(NNc1nc2ccc(F)cc2s1)c1cccc(F)c1	?	?	i	13µM*
CCOc1cc(C(c2c(C)[nH][nH]c2=O)c2c(C)[nH][nH]c2=O)ccc1OC(=O)c1cccc([N+](=O)[O-])c1	0%	i	35µM*	-19%
COc1ccc(/C=C/C(=O)N2CCN(S(=O)(=O)c3ccccc3Br)CC2)cc1OC	?	i	?	22µM*
CCc1ccccc1Oc1nc(NC(C)C)nc2ccsc12	-16%	i	i	20µM*
COC(=O)[C@]12C[C@H](CC(=O)N3CCOCC3)C(=O)N(Cc3ccco3)C1=C[C@H](C(C)(C)C)O[C@@H]2C	·	·	i	·
CCO/C=C1/C(=O)N(c2ccc(OC)cc2)C(=O)c2ccccc21	11%	i	i	-5%
Cc1cc(O)c(CN2CCN(c3ccccc3)CC2)c2oc(=O)cc(C)c12	·	i	i	25%
COc1ccc(N2CCN(C(=O)c3ccc(COc4ccc([N+](=O)[O-])cc4)o3)CC2)cc1	4%	i	·	11µM*
Nc1ncnc2c1nc(Sc1ccc(Cl)cc1)n2[C@H]1OC2COP(=O)(O)O[C@H]2[C@@H]1O (stereo not given in full)	-4%	·	·	·
c1ccc(CCNc2ncnc3c2cnn3-c2ccccc2)cc1	-18%	i	i	16µM*
COC(=O)c1nnn(-c2cccc(C)c2)c1C(=O)OC	·	i	i	-4%
Cc1cccc(Cn2cc(COC(=O)Nc3ccc(F)cc3)nn2)c1	·	·	i	·
CCC(=O)N1N=C(c2cccs2)CC1c1ccc(OC)cc1 (stereo not given)	2%	i	i	?
Cc1ccc2oc(/N=C(\N)NC(=O)C(C)(C)C)nc2c1	0%	i	i	-9%
Cc1c[nH]c2cccc(-c3ccc4c(c3)OCO4)c12	·	·	i	·
N/C(Cc1ccc(Cl)cc1Cl)=N\OC(=O)Cc1ccccc1	-69%	i	·	?
O=C1N[C@@H](Cc2ccccc2)COC(=O)[C@H](Cc2ccc(F)cc2)CC/C=C/C[C@H]1CC(=O)N(CCO)Cc1ccccc1	-1%	i	22µM*	29%
COc1ccc(-c2onc(C)c2C)cc1S(=O)(=O)NCC(C)c1ccccc1 (stereo not given)	·	i	?	35µM*
CC(=O)C1=CCC(c2ccccc2Cl)N(S(=O)(=O)c2ccc(C)cc2)C1 (stereo not given)	2%	i	?	20µM*
CCOc1ccc(NC(=O)CC2C(=O)N(c3ccc(Cl)cc3)C(=O)N2Cc2cccs2)cc1 (stereo not given)	·	i	i	14%
O=C(N/N=C/c1c(O)ccc2ccccc12)C(=O)N1CCCC1	22µM*	?	i	2%
CNc1nc2sc3c(c2c(=O)n1C)CC(C)(C)SC3	4%	i	i	13µM*
Clc1ccc2nc(-c3ccco3)c(Cc3ccsc3)n2c1	17%	i	i	-26%
Cc1ccc(N=Nc2ccc(O)c3ncccc23)cc1C	?	i	i	28µM*
CCOC(=O)C1CCCN(C(=O)c2ccc(C)c(NC(=O)c3nsc4ccccc34)c2)C1 (stereo not given)	·	i	?	?
SMILES	aSyn yeast inh	Abeta yeast res	FUS yeast rescue	TDP43 rescue
Cc1nc(/C(N)=N/OC(=O)c2cccc(Cl)c2)c(C(F)(F)F)o1	1%	i	i	20µM*
Cc1cc(NC(=O)c2ccc(NS(=O)(=O)c3ccccc3)cc2)no1	·	·	i	·
O=C(OCn1ncc(Br)c(Br)c1=O)c1ccccc1Cl	-7%	i	i	6.3µM*
Fc1ccc(CSc2nnc(-c3ccccn3)o2)cc1	-2%	i	i	13µM*
C(=Nc1cnc2ccccc2c1)c1ccnc2ccccc12	1%	·	·	·
CCOC(=O)[C@]12CCCC=C1N(Cc1ccco1)C(=O)[C@H](CC(=O)N1CCC(c3ccccc3)CC1)C2	2%	i	i	14%
Cc1cccc(-c2nnc3n2N=C(c2ccccc2Br)CS3)c1	7%	i	i	20µM*
c1ccc(CSc2nc3ncccn3n2)cc1	-9%[1.84 µM]	i	i	16µM*
COc1cccc2c(Cl)c(CC=C(Cl)Cl)c(C)nc12	-18%	i	i	11µM*
O=C(NC1=C(Nc2ccc(Cl)cc2)C(=O)c2ccccc2C1=O)c1ccccc1	8%	i	·	8%
CCOC(=O)CC[C@@H]1CC[C@]2(CCCN(Cc3nccs3)C2)O1	·	·	i	·
CCc1nn(C(C)C(=O)N2CCN(c3ccc(OC)cc3)CC2)c(=O)c2cc3occc3n12 (stereo not given)	0%	i	i	32µM*
CCNc1nc(N2CCCN(C)CC2)nc2cc(OC)c(OC)cc12	-4%	·	·	·
O=c1c2ccccc2[nH]c(=S)n1Cc1ccc2c(c1)OCO2	8%	i	i	6%
Brc1ccsc1/C=N/Nc1ccccc1	-2%	i	i	10µM*
CC(=O)c1c(C)[nH]c(C(=O)OCc2cccc(Cl)c2)c1C	-9%	i	i	16µM*
Cn1c(/C(C#N)=N/O)nc2ccccc21	-1%	i	i	13%
COc1ccc(N2CCN(CCCNC(=O)Cn3c(=O)c4cccn4c4cccnc43)CC2)c(OC)c1	·	·	i	·
CC(C)CCNC(=O)c1ccc2nc(CCc3ccccc3)oc2c1	·	i	i	14%
CCCCn1c(-c2cccs2)nc2nc3ccccc3nc21	5%	i	i	13µM*
COc1cc(Cl)c(C)cc1NC(=O)C1CCCN(c2ncnc3onc(-c4ccc(F)cc4)c23)C1 (stereo not given)	·	i	i	13%
COc1cc(C(O)c2nc(-c3ccccc3)cs2)ccc1F (stereo not given)	?	i	i	0%
O=C1C(N2CCOCC2)=C(n2nnc3ccccc32)C(=O)c2ccccc21	-36%	i	i	22µM*
CCC[C@H]1NC(=O)[C@H](C)N(C)C(=O)C(C)(C)C(=O)C(C)NC(=O)[C@H](Cc2ccc(OC)cc2)N(C)C(=O)[C@H](C(C)C)N(C)C(=O)CNC(=O)[C@H](CC(C)C)N(C)C(=O)CNC(=O)[C@H]([C@@H](C)CC)OC(=O)[C@H]1C (stereo not given in full)	11%	i	?	35µM*
CC1(Cc2ccccc2F)C(=O)Nc2c(Cl)ccc(Cl)c21 (stereo not given)	11µM*	i	i	2%
COc1ccc(Oc2nc(-c3cccnc3)nc3ccccc23)cc1	2%	i	i	2%
O=C(CSc1nnc(-c2cccnc2)n1-c1ccc(Cl)cc1)c1ccc(F)cc1	·	·	i	·
Cc1ccc(C)c2[nH]c(=O)c(CN(CCN3CCCC3)C(=O)Nc3cccc(Cl)c3)cc12	5%	?	35µM*	-6%
CCOc1cc(/C=N\O)cc(Cl)c1OCC	-3%	i	i	10µM*
